Source: publication PMC5540273 (PLoS ONE, 2017)

What follows are compounds tested on AAK1. Details: concentration: 1 μM,replicates: in singlicate; n = 1.
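Also: KINOMEscan kinase panel screen.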

Compound | %Inh [%]
CN1CCN(CCNc2nc3cc(Oc4ccc(NC(=O)Nc5cc(C(F)(F)F)ccc5F)cc4)ccc3[nH]2)CC1.Cl.Cl [GW768504] | 0
COc1cccc(OC)c1C(=O)Nc1cccc(-c2nn3ccccc3c2-c2ccnc(Nc3cccc(F)c3)n2)c1 [GSK361065] | 0
CC(=O)Nc1ccc(-c2cc3ncnc(SCC(=O)O)c3s2)cc1 | 44
COC(=O)c1cccc(NC(=O)NC2CCN(c3ccnc(Nc4cc(OC)c(OC)c(OC)c4)n3)C2)c1 (stereo not shown) [GSK1379767] | 68
NC(=O)Nc1sc(-c2ccc(F)cc2)cc1C(N)=O [GW789449] | 60
CCOC(=O)N1CCC(n2cnc(-c3ccc(F)cc3)c2-c2ccnc(N)n2)CC1 [SB-219952] | 0
C[C@@H]1CCN(C(=O)N2CCCC2)C[C@@H]1N(C)c1ncnc2[nH]ccc12 | 31
COc1cccc(C2=C(Nc3cccc(Cl)c3)C(=O)NC2=O)c1 [SB-341556] | 0
COC(=O)c1cccc(NC(=O)NC2CCN(c3ccnc(NCc4ccc(F)cc4)n3)CC2)c1 [GSK1379860] | 0
O=C(Nc1ccc(Oc2ccc3nc(NC(=O)C4CC4)cn3n2)c(F)c1)c1cccn(-c2ccccc2)c1=O | 0
Cn1ccc2ncnc(Oc3ccc(NC(=O)Nc4cncc(C(F)(F)F)c4)c(Cl)c3)c21 | 0
CSc1nccc(-c2c(-c3ccc(F)cc3)ncn2CCCN2CCOCC2)n1.Cl [SB-217146] | 0
CCn1c(-c2nonc2N)nc2cncc(CNC3CCNCC3)c21.Cl [SB-747651] | 39
Cc1ccc(C(=O)Nc2ccc(Oc3ccc4nc(NC(=O)C5CC5)cn4c3)c(F)c2)c(=O)n1-c1ccccc1 | 0
Cl.c1ccc(Oc2ccc(Nc3ccnc4cc(-c5ccc(CN6CCNCC6)o5)ccc34)cc2)nc1 [GW567142] | 2
Nc1nccc(-c2ccc3c(N)n[nH]c3c2)n1 [GSK1034945] | 65
O=C(Nc1cccc(C(F)(F)F)c1)c1cccc(Oc2ccc3nccn3n2)c1 | 0
CCNCC(Cc1ccccc1)NC(=O)c1cc(Br)c(-c2ccnc3[nH]ccc23)s1.Cl.Cl (stereo not shown) [GSK1383280] | 39

Compound | %Inh [%]
Cl.Nc1n[nH]c2cc(-c3ccccn3)ccc12 [GSK2189892] | 17
O=C1NCCc2[nH]c(-c3ccncc3)cc21 | 77
CS(=O)c1ccc(-c2coc3ccc(-c4n[nH]c(=O)o4)cc23)cc1 (stereo not shown) | 21
Cc1ccn2nc(-c3ccc(F)cc3)c(-c3ccncc3)c2c1.Cl [GW457859] | 0
Cn1ccc2ncnc(Oc3ccc(NC(=O)Nc4cnn(C(C)(C)C)c4)c(Cl)c3)c21 | 3
Cn1ccc2ncnc(Oc3ccc(NC(=O)Nc4cccc(C(F)(F)F)c4)c(F)c3)c21 | 15
COc1cc2ncn(-c3cc(OCC4CCCCC4)c(C(N)=O)s3)c2cc1OC [GSK204559] | 55
COC(=O)Nc1nc2cc(Oc3ccc(NC(=O)Nc4cc(C(F)(F)F)ccc4Cl)cc3)ccc2[nH]1.Cl [GW697465] | 0
N#Cc1cccc(C(=O)NC2CCN(c3ccnc(Nc4ccc(F)cc4)n3)C2)c1 (stereo not shown) [GSK1379708] | 0
CN(c1cccc(CNc2nc(Nc3ccc4c(c3)CC(=O)N4)ncc2C(F)(F)F)c1)S(C)(=O)=O | 51
CNC(=O)c1ccccc1Nc1nc(Nc2cccc(CS(C)(=O)=O)c2)ncc1C.O=CO [GSK1520489] | 85
C[C@@H](Oc1cc(-n2cnc3cc(-c4cnn(C)c4)ccc32)sc1C(N)=O)c1ccccc1Cl [GSK580432] | 82
COc1cc2c(Nc3ccc(NC(=O)c4ccccc4)cc3)ncnc2cc1OCCCN1CCOCC1 [GSK301329] | 0
CC(C)S(=O)(=O)N1CCN(Cc2ccc3c(c2)nc(NC(=O)c2ccsc2)n3C[C@H](O)c2ccccc2)CC1 [GW635815] | 38
CC(=O)Nc1nc2cnc(Nc3cc(NC(=O)c4cccc(CC(C)(C)C#N)c4)ccc3C)nc2s1 | 23
Cc1nnc(-c2ccc3occ(-c4ccc(S(C)=O)cc4)c3n2)o1 (stereo not shown) | 0
Cc1n[nH]c2cc(Nc3ccnc(Nc4cccc(CN5CCOCC5)c4)n3)ccc12 [GW682569] | 71
COc1cccc(CNC(=O)NC2CCN(c3ccnc(Nc4cc(OC)c(OC)c(OC)c4)n3)C2)c1 (stereo not shown) [GSK1379765] | 54

What follows are compounds tested on ABL1-nonphosphorylated. Details: concentration: 1 μM,replicates: in singlicate; n = 1.

Compound | %Inh [%]
CN1CCN(CCNc2nc3cc(Oc4ccc(NC(=O)Nc5cc(C(F)(F)F)ccc5F)cc4)ccc3[nH]2)CC1.Cl.Cl [GW768504] | 51
COc1cccc(OC)c1C(=O)Nc1cccc(-c2nn3ccccc3c2-c2ccnc(Nc3cccc(F)c3)n2)c1 [GSK361065] | 28
CC(=O)Nc1ccc(-c2cc3ncnc(SCC(=O)O)c3s2)cc1 | 15
COC(=O)c1cccc(NC(=O)NC2CCN(c3ccnc(Nc4cc(OC)c(OC)c(OC)c4)n3)C2)c1 (stereo not shown) [GSK1379767] | 0
NC(=O)Nc1sc(-c2ccc(F)cc2)cc1C(N)=O [GW789449] | 49
CCOC(=O)N1CCC(n2cnc(-c3ccc(F)cc3)c2-c2ccnc(N)n2)CC1 [SB-219952] | 60
C[C@@H]1CCN(C(=O)N2CCCC2)C[C@@H]1N(C)c1ncnc2[nH]ccc12 | 51
COc1cccc(C2=C(Nc3cccc(Cl)c3)C(=O)NC2=O)c1 [SB-341556] | 0
COC(=O)c1cccc(NC(=O)NC2CCN(c3ccnc(NCc4ccc(F)cc4)n3)CC2)c1 [GSK1379860] | 0
O=C(Nc1ccc(Oc2ccc3nc(NC(=O)C4CC4)cn3n2)c(F)c1)c1cccn(-c2ccccc2)c1=O | 99.9
Cn1ccc2ncnc(Oc3ccc(NC(=O)Nc4cncc(C(F)(F)F)c4)c(Cl)c3)c21 | 92.7
CSc1nccc(-c2c(-c3ccc(F)cc3)ncn2CCCN2CCOCC2)n1.Cl [SB-217146] | 35
CCn1c(-c2nonc2N)nc2cncc(CNC3CCNCC3)c21.Cl [SB-747651] | 5
Cc1ccc(C(=O)Nc2ccc(Oc3ccc4nc(NC(=O)C5CC5)cn4c3)c(F)c2)c(=O)n1-c1ccccc1 | 100
Cl.c1ccc(Oc2ccc(Nc3ccnc4cc(-c5ccc(CN6CCNCC6)o5)ccc34)cc2)nc1 [GW567142] | 99.7
Nc1nccc(-c2ccc3c(N)n[nH]c3c2)n1 [GSK1034945] | 0
O=C(Nc1cccc(C(F)(F)F)c1)c1cccc(Oc2ccc3nccn3n2)c1 | 98.5
CCNCC(Cc1ccccc1)NC(=O)c1cc(Br)c(-c2ccnc3[nH]ccc23)s1.Cl.Cl (stereo not shown) [GSK1383280] | 15
Cl.Nc1n[nH]c2cc(-c3ccccn3)ccc12 [GSK2189892] | 0

Compound | %Inh [%]
O=C1NCCc2[nH]c(-c3ccncc3)cc21 | 31
CS(=O)c1ccc(-c2coc3ccc(-c4n[nH]c(=O)o4)cc23)cc1 (stereo not shown) | 35
Cc1ccn2nc(-c3ccc(F)cc3)c(-c3ccncc3)c2c1.Cl [GW457859] | 0
Cn1ccc2ncnc(Oc3ccc(NC(=O)Nc4cnn(C(C)(C)C)c4)c(Cl)c3)c21 | 87
Cn1ccc2ncnc(Oc3ccc(NC(=O)Nc4cccc(C(F)(F)F)c4)c(F)c3)c21 | 88
COc1cc2ncn(-c3cc(OCC4CCCCC4)c(C(N)=O)s3)c2cc1OC [GSK204559] | 0
COC(=O)Nc1nc2cc(Oc3ccc(NC(=O)Nc4cc(C(F)(F)F)ccc4Cl)cc3)ccc2[nH]1.Cl [GW697465] | 97
N#Cc1cccc(C(=O)NC2CCN(c3ccnc(Nc4ccc(F)cc4)n3)C2)c1 (stereo not shown) [GSK1379708] | 0
CN(c1cccc(CNc2nc(Nc3ccc4c(c3)CC(=O)N4)ncc2C(F)(F)F)c1)S(C)(=O)=O | 46
CNC(=O)c1ccccc1Nc1nc(Nc2cccc(CS(C)(=O)=O)c2)ncc1C.O=CO [GSK1520489] | 99.9
C[C@@H](Oc1cc(-n2cnc3cc(-c4cnn(C)c4)ccc32)sc1C(N)=O)c1ccccc1Cl [GSK580432] | 58
COc1cc2c(Nc3ccc(NC(=O)c4ccccc4)cc3)ncnc2cc1OCCCN1CCOCC1 [GSK301329] | 16
CC(C)S(=O)(=O)N1CCN(Cc2ccc3c(c2)nc(NC(=O)c2ccsc2)n3C[C@H](O)c2ccccc2)CC1 [GW635815] | 0
CC(=O)Nc1nc2cnc(Nc3cc(NC(=O)c4cccc(CC(C)(C)C#N)c4)ccc3C)nc2s1 | 99.7
Cc1nnc(-c2ccc3occ(-c4ccc(S(C)=O)cc4)c3n2)o1 (stereo not shown) | 43
Cc1n[nH]c2cc(Nc3ccnc(Nc4cccc(CN5CCOCC5)c4)n3)ccc12 [GW682569] | 22
Cl.Cl.NC[C@H](CC1CCCCC1)NC(=O)c1ccc(-c2ccnc3[nH]ccc23)s1 [GSK1581428] | 0
COc1cccc(CNC(=O)NC2CCN(c3ccnc(Nc4cc(OC)c(OC)c(OC)c4)n3)C2)c1 (stereo not shown) [GSK1379765] | 0
